TROY signal inh = TROY signaling inhibition | 0.98% of 360,000 active | inhibition, % at 10 µM | AID 1347056 | Q293 LMP1-TROYcd NF-kB luciferase reporter, 4 h;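 active means compounds whose plate-normalised and pattern-corrected inhibition of the luciferase reporter signal at the single screening dose is 50% or more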
HIF-2a inh = inhibitors of HIF-2a. 786-0 RCC cells HIF-2a reporter, luciferase luminescence, overnight. inhibition, % at 18.8 µM. 0.72% of 360,000 active;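 active means inhibition of the luminescence signal of 40% or more relative to plate controls, in a single-dose primary screen at 18.75 µM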
HSP90 refold inh = blocks HSP90-mediated luciferase refolding in reticulocyte lysate. 0.91% of 290,000 active. inhibition, % at 5.6 µM. AID 1789. Rabbit reticulocyte lysate, luciferase refolding luminescence, 3 h;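 active means inhibition above the screen-wide mean plus 3 SD, computed separately per campaign, cut at about 16% in these data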;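 further: inhibitors lower the luminescence because luciferase stays unfolded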
aSyn 5UTR inh = MLPCN primary screen, SNCA 5' untranslated region; 0.82% of 300,000 active; inhibition, % (tested at 7.5 µM); alpha-synuclein 5'UTR reporter, inhibitor activity; AID 1813; in the data active means inhibition above about 60%;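 further: H4 neuroglioblastoma cells stably carrying SNCA 5'UTR luciferase fusion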
TWEAK-Fn14 inh = blocks TWEAK-Fn14 interaction in a reporter cell assay; TWEAK-stimulated Fn14 reporter cells, luciferase luminescence, 8 h; inhibition, % at 10 µM; 2% of 360,000 active; in the data active means inhibition above about 50%
TRAIL sens C8 = caspase-8 TRAIL sensitization. NB7+C8 cells + TRAIL, ATPlite viability luminescence. inhibition (viability loss, TRAIL sensitization), % at 10 µM. 1% of 360,000 active. AID 624354;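 active means compounds causing at least 50% loss of cell viability in the single-dose screen, relative to plate controls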
Each line names hits and unclear results; the compound was inactive in the other large screens. A selection: hits, their analogues and other compounds. The true share with any hit is near 3.9%.

COCCN=c1scc(-c2cc(OC)c(OC)c(OC)c2)n1/N=C/c1c(C)[nH]c2ccccc12	TWEAK-Fn14 inh 54
CC(OC(=O)c1ccccc1Oc1ccccc1)C(=O)NC1CC1 (stereo not drawn)	TROY signal inh 59
O=S(=O)(Nc1nc2ccccc2nc1Cl)c1ccccc1C(F)(F)F	TWEAK-Fn14 inh 50.1
COc1ccc(/C=N/NC(=S)Nc2cccc(C(=O)O)c2)cc1OC	TWEAK-Fn14 inh 76
CNC(=O)c1[nH]cnc1C(=O)N[C@@H](Cc1ccccc1)C(=O)OC(C)(C)C	none
Cc1ccc(NC(=O)c2cnn(-c3ccccc3)c2C)cc1	TWEAK-Fn14 inh 64
CCOC(=O)CNC(=O)CSc1nc(C)cc(C)c1C#N	none
CN(CC(=O)N1CCN(c2ccccn2)CC1)S(=O)(=O)c1ccc(Br)cc1	TWEAK-Fn14 inh 92 (no result: TROY signal inh)
COc1ccc(C(=O)NC(=O)Nc2cc(C)ccn2)cc1	TROY signal inh 78.9, HSP90 refold inh 21.9, aSyn 5UTR inh 72.0, TWEAK-Fn14 inh 97.4, TRAIL sens C8 83.8
Cc1[nH]cnc1C(=O)N/N=C/c1c(Cl)cccc1Cl	TRAIL sens C8 59.2
Cn1cnc([N+](=O)[O-])c1Oc1cccc2ccccc12	TWEAK-Fn14 inh 50
Cc1cccc(C(=O)Nc2ccc(NC(=O)c3cccc(C)c3)cc2)c1	none (no result: HSP90 refold inh, aSyn 5UTR inh)
CC(=O)C1=C(c2cccc([N+](=O)[O-])c2)N(C(C)=O)n2c(C)nnc2S1	TWEAK-Fn14 inh 60
Cn1cnc([N+](=O)[O-])c1Oc1ccccc1	none
O=[N+]([O-])c1ccc(O)c(/C=N/Nc2ccc(Cl)nn2)c1	aSyn 5UTR inh 100
NC(=O)c1cc(Br)cc2c3c([nH]c12)CCCC3	none
Cc1ccccc1-c1nc(C(=O)NCC2CCCO2)cc2c1[nH]c1ccccc12 (stereo not drawn)	TWEAK-Fn14 inh 54.3
COc1ccc(-c2nc(C(=O)NCC3CCCO3)cc3c2[nH]c2ccccc23)cc1 (stereo not drawn)	none
CC(C)CNC(=O)NC(=O)COC(=O)c1ccccc1Sc1ccc(C(F)(F)F)cc1[N+](=O)[O-]	TWEAK-Fn14 inh 57
c1ccc(-c2cc(-c3nc4ccccc4[nH]3)c3ccccc3n2)cc1	TWEAK-Fn14 inh 55
CCCc1cc(=O)[nH]c(SCC(=O)Nc2sc(C(N)=O)c(C)c2C(=O)OCCOC)n1	TRAIL sens C8 85.2 (no result: HSP90 refold inh, aSyn 5UTR inh)
COc1cccc(NC(=O)Nc2cccc(C(=O)O)c2)c1	HIF-2a inh 81, HSP90 refold inh 77
COc1ccc(N(Cc2cc3ccccc3[nH]c2=O)S(=O)(=O)c2ccc(OC)cc2)cc1	none
O=C(COC(=O)CC(c1ccccc1)c1ccccc1)NCc1ccc(Cl)cc1	TWEAK-Fn14 inh 62.1
Cc1ccc(/C=C/C(=O)OCC(=O)N(C)c2c(N)n(Cc3ccccc3)c(=O)[nH]c2=O)o1	none (no result: HSP90 refold inh, aSyn 5UTR inh)
CCc1ccc(C(=O)NNC(=O)CN2C(=O)NC3(CCCC3)C2=O)cc1	none (no result: HSP90 refold inh, aSyn 5UTR inh)
CCOc1ccc(C(=O)Cc2ccccc2)cc1	none (no result: HSP90 refold inh, aSyn 5UTR inh)
O=C(NCCN1CCCCC1)Nc1ccc(F)cc1	none
Cc1ccc(C(=O)N2CCc3ccccc32)cc1NC(=O)c1ccco1	TWEAK-Fn14 inh 89
CC(C)(C)C1CCc2c(sc3nc(SCC(=O)O)nc(N)c23)C1 (stereo not drawn)	HIF-2a inh 54.6
Cc1ccc2nc(NC(=S)NC(=O)c3ccc(OC(C)C)cc3)sc2c1	none (no result: HSP90 refold inh)
CC1=C(C(=O)N(C)C)CC(CC(=O)NCCCN(C)C)C(=O)N1CCCN1CCCC1=O (stereo not drawn)	none (no result: HSP90 refold inh, aSyn 5UTR inh)
Cc1ccc(Nc2nc(N)nc(CSc3nc4ccccc4s3)n2)cc1	TWEAK-Fn14 inh 83
CCC(NC(=O)CSc1nnnn1C1CC1)c1ccc(Br)cc1 (stereo not drawn)	none (no result: HSP90 refold inh, aSyn 5UTR inh)
COc1ccc(NS(=O)(=O)c2ccc3oc(SCc4ccc(F)cc4)nc3c2)cc1	TROY signal inh 51
CCN(CC)c1ccc(/C=N/N=C(N)N)c(O)c1	aSyn 5UTR inh 87
O=C(Nc1ccc(O)cc1)c1ccc(NC(=O)c2cccs2)cc1	TRAIL sens C8 66
CC1(C)C(c2ccco2)=[N+]([O-])C2(CCCCC2=O)N1O (stereo not drawn)	none
COc1cccc(/C=N/n2c(C3CCCCC3)n[nH]c2=S)c1O	TWEAK-Fn14 inh 60
COc1ccc([C@H]2CC(=O)C[C@@H](CCn3cc(Cc4ccccc4)nn3)O2)cc1	none (no result: HSP90 refold inh, aSyn 5UTR inh)
CC(C)(C)OC(=O)NCCCC[C@H](NC(=O)c1[nH]cnc1C(=O)Nc1ccc(Cl)cc1)C(=O)OC(C)(C)C	none (no result: HSP90 refold inh)
O=C(N/N=C\c1cc(Cl)ccc1O)c1ccc(S(=O)(=O)N2CCCCC2)cc1	aSyn 5UTR inh 113
Cc1ccc(Nc2nc(N)nc(CCl)n2)cc1	TRAIL sens C8 93
COc1cc(/C=N/NC(=O)c2cccs2)ccc1O	none
O=C(C[C@@H]1CC[C@@H]2[C@H](COC[C@H](O)CN2C(=O)Nc2ccc(F)cc2)O1)NCCc1ccncc1	none (no result: TROY signal inh, HSP90 refold inh, aSyn 5UTR inh, TWEAK-Fn14 inh)
C=C1C(=O)O[C@@H]2[C@H]3O[C@]3(C)CC/C=C(\C)CC[C@@H]12	none (no result: HSP90 refold inh, aSyn 5UTR inh)
COC(=O)C1=C(C(=O)OC)[C@@H]2N(Cc3ccccc3)c3ccccc3[C@@]23C[C@@H](C(=O)OC)N(C(=O)c2cccs2)C3=N1	TWEAK-Fn14 inh 61, TRAIL sens C8 54 (no result: HSP90 refold inh)
Cc1nc(SCc2nc3c(F)cccc3[nH]2)c2oc3ccccc3c2n1	none (no result: HSP90 refold inh, aSyn 5UTR inh)
CCOc1ccc(-n2nc3ccc(N)cc3n2)cc1	aSyn 5UTR inh 73
O=C(NO)c1cc(OCC(F)(F)F)ccc1OCC(F)(F)F	TRAIL sens C8 51
COC(=O)c1ccc(N=NNc2cccc(Br)c2)cc1	none (no result: aSyn 5UTR inh)
O=C(NNC(=O)c1ccccc1-n1cccc1)c1ccc(Cl)cc1	TWEAK-Fn14 inh 83
CC(=NNc1nc2ccccc2s1)c1ccncn1	none (no result: HSP90 refold inh, aSyn 5UTR inh)
COC(=O)[C@@]1(Cc2ccc(F)cc2)[C@H]2c3cc(C(=O)N(C)C)n(CCc4c[nH]c5ccc(O)cc45)c3C[C@H]2CN1C(=O)c1ccccc1	none (no result: HSP90 refold inh, aSyn 5UTR inh)
CC(NNC(=S)N1CCN(c2ccccn2)CC1)c1nccc2ccccc12 (stereo not drawn)	HIF-2a inh 52 (no result: HSP90 refold inh, aSyn 5UTR inh)
COCCn1c(SCC(=O)NNC(=O)c2ccccc2)nc2ccccc2c1=O	TROY signal inh 80
COc1ccc(C(=O)Nc2cnc(NC(=O)c3cccs3)cc2C)cc1	none
COc1ccc2cc1Oc1ccc(cc1)C[C@H]1c3c(cc4c(c3Oc3cc5c(cc3OC)CCN(C)[C@@H]5C2)OCO4)CCN1C	aSyn 5UTR inh 109 (no result: HSP90 refold inh)
CC(C)(C)NC(=S)Nc1ccc(Nc2ccccc2)cc1	TWEAK-Fn14 inh 55.8
O=C(O)C/C(=C\c1ccc(N2CCOCC2)c([N+](=O)[O-])c1)c1nc2ccccc2s1	TROY signal inh 52
O=C(NCc1cccc2ccsc12)c1cccs1	none (no result: HSP90 refold inh, aSyn 5UTR inh)
Cc1ccc(-c2nc3ccccc3[nH]2)cc1NC(=O)c1ccc2c(c1)OCO2	none

Assay outcomes from PubChem.
